Source: PubChem
Pf growth 48h = P. falciparum growth inhibition at 48 hours (one generation) | hit rate 5.9% among 310,000 | Potency, µM (series often up to 28.7 µM), usual class: inhibitors | P. falciparum luciferase growth in erythrocytes, 48 h
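Here the parasites carry a stable luciferase gene and grow inside erythrocytes in Albumax-based RPMI medium with compound for one erythrocytic cycle. Activity is scored as loss of luminescent signal.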
CHX counter = counter-screen hit for Shiga toxin inhibitors, cycloheximide | hit rate 12% among 300,000 | cell reporter, cycloheximide protein synthesis inhibition counterscreen | AID 2314 | max response, %; in the data active = max response mostly above about 13%, no sharp cut-off; inactive = mostly below about 14%; note: read at 38.3 µM for the half of the compounds with a filed dose
HCMV inh = human cytomegalovirus inhibition; hit rate 4.5% among 410,000; AID 1259415; activity change, negative = inhibition, % at 57.5 µM; HFF cells, HCMV-luciferase reporter, 72 h; hits give low values; in the data active = activity change below about -60%; inconclusive = no clear call, values can overlap the other calls; inactive = above about -39%
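After 16 h attachment at 37C, HFF cells received test compound and HCMV-luciferase (1 PFU/cell); reporter luminescence read 72 h later, data normalized against buffer-only and known inhibitor Salinomycin.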
Pf growth 96h = P. falciparum growth inhibition at 96 hour, primary screen for plastid delayed-death inhibitors; P. falciparum luciferase reporter growth, 96 h; Potency, µM (doses to about 28.7 µM), usual class: inhibitors; hit rate 6.9% among 320,000
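Compounds incubated with erythrocytes infected by luciferase-expressing P. falciparum (2% hematocrit, 0.05% parasitemia final) for 96 hours, 37 C in 5% CO2. Growth inhibition scored as decreased luciferase luminescence.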
Shiga inhibitor = blocks Shiga toxin action in Vero cells; Vero cells, Shiga toxin protein synthesis inhibition reporter; inhibition, % at 38.7 µM; hit rate 9.2% among 290,000; AID 2315; in the data active = inhibition mostly above about 28%, no sharp cut-off; inactive = mostly below about 43%
Numbers stand for hits; - = inactive; ? = inconclusive; . = no result shown; [ ] = dose if it differs, or a comment. Most compounds without a hit are left out; they make up all but 20% or so of the library. Unless noted, calls come from the whole dose curve; as a rule, active = well fitted inhibition curve with a large enough effect; inconclusive = small, poorly fitted or top-dose-only effect, or another doubt; inactive = no such curve, though single readings can be large or run the other way.

SMILES | Pf growth 48h | CHX counter | HCMV inh | Pf growth 96h | Shiga inhibitor
CN(C)CCN1C(=O)c2oc3ccc(Cl)cc3c(=O)c2C1c1cccc(Br)c1 (centres undefined) | 1.85µM | - | - | - | -
COc1ccc(CNC(NC(=O)c2ccccc2)(C(F)(F)F)C(F)(F)F)cc1 | 12µM | - | - | ? | -
COc1cccc(CNC(=O)CCn2c(=O)c3cccn3c3cccnc32)c1 | - | - | - | - | -
O=C(Nc1ccccc1)C1=C[C@H](c2ccccc2)C[C@H](OCCCCO)O1 | . | . | - | . | .
COc1cccc(NC(=S)NNC(=O)C(C)n2nc(C)c([N+](=O)[O-])c2C)c1 (centres undefined) | - | - | - | ? | -
Cc1cccc(NC(=O)C2CCCN2S(=O)(=O)c2ccc3c(c2)n(C)c(=O)c(=O)n3C)c1 (centres undefined) | - | - | - | 8.3µM | -
Cc1nc(C)c(C(=O)Nc2cccc(C)c2C)s1 | - | - | - | ? | -
COc1cc(/C=N\NC(=O)c2ccc(Cn3nc([N+](=O)[O-])c(Cl)c3C)o2)ccc1O | . | - | - | ? | -
COc1ccc(NC(=O)c2cc3ccccc3o2)cn1 | - | 36 | - | - | .
CCOC(=O)Nc1nc(-c2ccc(Cl)cc2Cl)cs1 | - | 24 | - | - | 78
COc1cccc(C2=NOC(C(=O)Nc3cc(C)on3)C2)c1OC (centres undefined) | - | 14.3 | - | - | -
COc1ccccc1N1CCN(CC(O)COc2cc(C)cc(C)c2)CC1 (centres undefined) | . | . | - | . | .
Cc1cc2nn(-c3ccc(Cl)cc3)nc2cc1N | - | 50 | - | - | 113
Cc1cc(N2CCN(c3ccccc3)CC2)nc(-n2nc(C)cc2C)n1 | 3.7µM | - | - | - | -
COC(=O)c1sc2ncn(-n3c(C)ccc3C)c(=O)c2c1C | . | - | - | ? | -
c1ccc2[nH]c(CSc3nccs3)nc2c1 | - | 23 | - | ? | 75
Cc1ccc(CSCc2nc3ccccc3[nH]2)cc1 | - | 39 | ? | ? | 66
O=C1CCC[C@H]2[C@@H](Cc3ccccc3)[C@@H](NS(=O)(=O)c3ccc(Cl)cc3)CC[C@]23CCCN13 | . | . | -92.0 | . | .
CC(C)C(NC(=O)c1ccccc1F)C(=O)NCc1ccc(S(=O)(=O)N2CCOCC2)cc1 (centres undefined) | - | . | - | ? | .
CCN(CC(=O)Nc1c(F)cccc1F)C(=O)CCCOc1ccccc1 | . | . | - | . | .
O=C1CSC2(C(=O)N(Cc3ccccc3)c3ccccc32)N1c1ccc(Cl)cc1 (centres undefined) | . | . | - | . | .
COC(=O)c1ccc(C(=O)OC)c(NC(=O)CN(C)Cc2ccc(Cl)c(Cl)c2)c1 | 10µM | - | - | ? | -
C/C(=N\NC(=O)c1ccoc1C)c1ccc(Cl)s1 | - | 41 | - | - | 87
CCc1ccc2oc(C(=O)Nc3cccnc3)c(C)c2c1 | - | 58 | . | - | 66
O=C(NCc1ccccc1)c1nnc(Cc2cccc(F)c2)o1 | . | . | - | . | .
SMILES | Pf growth 48h | CHX counter | HCMV inh | Pf growth 96h | Shiga inhibitor
CCCCC(=O)NC(Nc1cc(C)ccn1)(C(=O)OCC)C(F)(F)F (centres undefined) | - | - | - | - | -
CC(C)N(CCn1c(=S)[nH]c2ccccc2c1=O)C(C)C | . | - | - | 2.9µM | -
COc1ccc(C(=O)N2CCCCCC2)cc1OC1CCN(C(C)C)CC1 | - | - | - | ? | -
Cc1ccc(S(=O)(=O)CC(O)COc2ccc(C#N)cc2)cc1 (centres undefined) | - | - | -70 | - | -
CCCCn1nnnc1C(c1ccccc1)N1CCN(c2ccccn2)CC1 (centres undefined) | . | . | - | . | .
CCOc1ccc(OCC)c(NC(=O)CSc2nnc(C3CC3)n2CC)c1 | - | - | - | ? | -
Cc1cc(C(=O)NC2=NCCS2)c2ccccc2n1 | - | - | - | - | -
O=C(CNC(=O)N1CC(=O)Nc2ccccc21)NCc1ccc(Cl)cc1 | - | - | - | - | -
CC(C)c1ccccc1NC(=O)Cn1c(/C=C/c2ccccc2)nc2ccccc21 | - | 36 | . | - | 53
O=C(/C=C/c1cccc([N+](=O)[O-])c1)Nc1cccc(NC(=O)c2ccco2)c1 | - | - | - | - | -
CC(=O)NC(c1cccc([N+](=O)[O-])c1)c1ccc2cccnc2c1O (centres undefined) | - | - | -102 | - | -
O=C(Nc1ccc(Br)cn1)c1ccc2ccccc2c1 | - | 29.4 | - | - | .
Cc1ccc2c(c1)CCCN2C(=O)CSc1ccccc1 | - | 12 | - | - | -
Cn1nnnc1Sc1ncnc2scc(-c3cccc(C(F)(F)F)c3)c12 | . | . | -99 | . | .
Cc1cc([N+](=O)[O-])ccc1NC(=O)CN1CCN(Cc2ccccc2)CC1 | - | - | - | ? | -
O=Cc1ccc(OCc2ccccn2)cc1 | - | 21 | - | - | 40
CCc1ccccc1NC(=O)CSc1nc2ccccc2nc1Cc1cccc(OC)c1 | . | . | - | . | .
O=C(CCN1CCOCC1)Nc1ccc2c(c1)CCC2 | - | - | - | 3.7µM | -
Cc1onc(-c2c(F)cccc2Cl)c1C(=O)OCC(=O)N(C)c1ccccc1 | . | . | - | . | .
Clc1cccc(C[n+]2cc(-c3ccccc3)n3c2CCC3)c1 | 2.1µM | - | -70 | 0.19µM | -
COc1cc(/C=C/C(=O)c2ccc3c(c2)OCCO3)cc(OC)c1OC | ? | - | -99 | - | -
COc1cc(CNC(=O)C2CC2)ccc1OCc1ccccc1 | - | 46 | - | - | 64
Cc1onc(-c2ccccc2)c1-c1ccnn1S(=O)(=O)c1ccc(Cl)cc1 | ? | 44 | - | 3.3µM | 88
CCS(=O)(=O)Nc1ccc(C2=NN(S(C)(=O)=O)C(c3cccs3)C2)cc1 (centres undefined) | - | 21 | - | - | -
COc1cc(NC(=O)c2cc([N+](=O)[O-])ccc2N2CCOCC2)ccc1NC(=O)c1ccco1 | ? | - | - | ? | -
SMILES | Pf growth 48h | CHX counter | HCMV inh | Pf growth 96h | Shiga inhibitor
COC(=O)c1c(NC(C)=O)sc(C(=O)Nc2ccccc2C)c1C | - | - | - | - | -
COc1ccccc1C(=O)CN1C(=O)NC2(CCCc3ccccc32)C1=O (centres undefined) | . | . | - | . | .
O=C(O/N=C1\CCS(=O)(=O)c2sccc21)c1ccc(F)cc1 | - | 37 | - | - | 78
Cc1cc(C)c(S(=O)(=O)c2c(C)cccc2C)c(Cl)n1 | - | - | - | - | -
C=CCn1cccc(C(=O)Nc2ccc(C)c(C)c2)c1=O | - | 45 | . | - | 107
CCCC[C@@H](C=O)NC(=O)[C@H](CC(C)C)NC(=O)[C@H](CC(C)C)NC(C)=O | . | 42 | . | . | 77
CC(=O)N1Cc2cc([N+](=O)[O-])ccc2Oc2ccccc21 | - | - | - | ? | -
CCN(CC)C(=O)Cn1cc(C(=O)C(=O)NCc2ccco2)c2ccccc21 | ? | - | - | - | -
